# Results published in PubChem BioAssay (NCI).
# This is part of a sample that, as a whole, favours compounds with a hit. Of some 83,000 tested, about 20% had one in any assay.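 Single-dose data. Exposure time 48 hours. Values below 10 considered active.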 A number with no mark means an inactive call. The source made the active and inactive calls.
# Tests used:
# Experiment in all cases: NCI-60 one-dose screen, 48 h (100 = growth as untreated, 0 = no growth, -100 = all killed)
# Details in all cases: 10 µM unless noted
# HT29 colon = test system: HT29 colon
# SNB-75 CNS = test system: SNB-75 CNS
# SNB-19 CNS = test system: SNB-19 CNS
# U251 CNS = test system: U251 CNS
# PC-3 prostate = test system: PC-3 prostate
# SK-MEL-5 melanoma = test system: SK-MEL-5 melanoma
# UACC-62 melanoma = test system: UACC-62 melanoma
# SK-MEL-28 melanoma = test system: SK-MEL-28 melanoma
# SK-MEL-2 melanoma = test system: SK-MEL-2 melanoma
SMILES,growth (HT29 colon),growth (SNB-75 CNS),growth (SNB-19 CNS) [%],growth (U251 CNS),growth (PC-3 prostate),growth (SK-MEL-5 melanoma),growth (UACC-62 melanoma),growth (SK-MEL-28 melanoma),growth (SK-MEL-2 melanoma)
COc1cc(/C=C/C(=O)c2ccc(C(F)(F)F)cc2)ccc1Oc1nc(NCCO)nc(N2CCOCC2)n1,96.2%,91.4%,87.6,70.1%,87.2%,94%,78.7%,96.1%,98.8%
CCOC(=O)c1c(Nc2ccccc2)nn2c(N)c(C#N)c(-c3ccc(F)cc3)nc12,97%,82.4%,94,88.7%,80.3%,88.7%,84.6%,100%,100%
COc1ccc(/C=N/NC(=O)c2[nH]c3ccc(Br)cc3c2-c2ccccc2)s1,0.251% (active),26.4%,30.6,30.2%,30.9%,-24.4% (active),42.4%,63.6%,43.9%
C#Cc1nc(C2=C(C)C(O)CC2)cs1 (configuration not stated),118%,96.1%,104,104%,97.7%,101%,94.2%,105%,117%
COc1cc(/C=C/C(=O)c2ccc(Cl)cc2)ccc1Oc1nc(NCCO)nc(N2CCOCC2)n1,111%,97.8%,99.3,94%,95.3%,99.7%,93.9%,108%,99.7%
CN(C)c1ccc(/C=C2\Cc3c(F)ccc(Br)c3C2=O)cc1,104%,87.8%,93.1,91.6%,92%,96.4%,83.3%,97.4%,108%
COc1ccc(/C=C2\SC(=Nc3cc(C)on3)NC2=O)cc1,108%,97%,96.4,109%,96.7%,99.3%,95.1%,106%,115%
COc1cc(/C=C/C(=O)c2ccc(C)cc2)ccc1Oc1nc(NCCO)nc(N2CCOCC2)n1,19.4%,93.7%,44,34.6%,30.6%,43.7%,53.4%,76.6%,99.9%
COC(=O)C1CCCN(S(=O)(=O)/N=C2\NC(=O)NC2=C(Cl)Cl)C1 (configuration not stated),116%,125%,94.6,95.3%,101%,101%,94%,105%,106%
COc1cc(/C=C/C(=O)c2ccccc2)ccc1Oc1nc(NCCO)nc(N2CCOCC2)n1,105%,99.8%,97.8,88.4%,84.9%,99.3%,92.9%,107%,103%
N#Cc1ccc(/C=N/NC(=O)c2[nH]c3ccc(Br)cc3c2-c2ccccc2)s1,5.64% (active),49.7%,29.4,16.5%,25%,-40.9% (active),23.4%,58.4%,30.4%
O=C(N/N=C/c1cccs1)c1[nH]c2ccc(Br)cc2c1-c1ccccc1,-23.3% (active),31.4%,32.3,19.1%,26.1%,-36.7% (active),43%,60.7%,20.3%
O=C(Oc1ccc2ccc(=O)oc2c1)c1ccc(Cl)cc1,115%,112%,93.2,106%,103%,101%,97.3%,109%,113%
C=CCn1c(SCC(=O)c2ccc(Br)cc2)nnc1-c1c[nH]c2ccccc12,104%,106%,100,99.9%,78.3%,95.9%,83.1%,96.1%,115%
COc1cc(OC)c(S(=O)(=O)NNC(=O)c2ccncc2)cc1C(=O)/C=C/c1ccc(C)cc1,95.1%,73%,66.7,68.1%,45.9%,94.2%,76.2%,104%,109%
Cc1cc(C(NC(=O)CCCCCNc2cccc3c2C(=O)N(C2CCC(=O)NC2=O)C3=O)c2cccnc2)c(O)c2ncccc12 (configuration not stated),20.5%,8.96% (active),21.7,30.7%,6.73% (active),-58.7% (active),18.5%,25.2%,-16.9% (active)
CN1CCc2c(sc3ncnc(N/N=C/c4ccc(Cl)c(Cl)c4)c23)C1,-46.6% (active),79.5%,42,-43.6% (active),53.6%,86.6%,-26.8% (active),21.4%,117%
CCCC(=O)NC(c1cccc(N(C)C)c1)c1cc(C)c2cccnc2c1O (configuration not stated),91.6%,76.8%,69.3,55.5%,50.1%,62.7%,46.1%,77.1%,89.9%
C#Cc1nc(C2=C(C)/C(=N/OCc3ccccc3)CC2)cs1,67%,-88.4% (active),72.8,37.6%,82.3%,85.7%,62.5%,94.6%,98.7%
O=C(N/N=C/c1ccc(Cl)s1)c1[nH]c2ccc(Br)cc2c1-c1ccccc1,3.1% (active),28.1%,33.2,16.5%,30.2%,-23% (active),41.4%,61.6%,13.1%
C#Cc1nc(C2=C(C)C(O)/C(=N/O)C2)cs1 (configuration not stated),113%,-85.7% (active),109,109%,101%,94.9%,88%,111%,103%
COc1ccc(-n2c(SCC(=O)Nc3ccc(-c4nc5ccccc5[nH]4)cc3)nc3ccccc3c2=O)cc1,-5.71% (active),62.8%,20.9,-83.4% (active),6.41% (active),-7.57% (active),-18.3% (active),-64% (active),97.7%
C#Cc1nc(C2=C(C)C(=O)/C(=N/OC(C)=O)C2)cs1,115%,-46.3% (active),96.2,98.1%,94.3%,97.3%,80.3%,107%,96.9%
CCOC(=O)c1c(Nc2ccccc2)nn2c(N)c(C#N)c(-c3ccccc3)nc12,92.1%,86.1%,89.4,74.6%,76.5%,86.8%,83.4%,99.4%,92.2%
COc1cc(/C=C/C(=O)c2ccc(F)cc2)ccc1Oc1nc(NCCO)nc(N2CCOCC2)n1,53.5%,92.2%,69.4,44.1%,70.8%,82.1%,57.2%,91.3%,93.9%
N#Cc1c(-c2ccc(Cl)cc2)nc2c(-c3ccccc3)c(Nc3ccccc3)nn2c1N,62.9%,4.2% (active),72.8,19.8%,62.2%,92.9%,62.8%,82.5%,96%
COc1cc(N=Cc2sc(Nc3nccs3)nc2O)cc(OC)c1OC,109%,73.6%,78.2,84.7%,80.9%,87.6%,75.5%,84.2%,74%
Cn1ccnc1C(=O)/C=C/c1ccc(NC(=O)Nc2ccc(Cl)cc2)cc1,93.6%,74.4%,78.9,62.6%,78.8%,91.2%,92.2%,89.9%,110%
